# Screens deposited in PubChem BioAssay by National Center for Advancing Translational Sciences (NCATS).
# HCV inh: qHTS Assay for Inhibitors of Hepatitis C Virus (HCV); Huh7.5.1 HCVcc-Cre infection, luciferase reporter, 44 h; Potency, µM (highest dose often 41.8 µM), for inactives: top-dose activity change, negative = inhibition, usual class: inhibitors; hit rate 3.4% among 340,000; AID 651820, 2012; further: potency means the concentration at half of the fitted maximal effect; on the % scale 0 is the no-effect control and ±100 the full control effect
#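 HCVcc-Cre virus at an moi near 0.5 was added right after compound to cells cultured 4 h from seeding (1,000 cells/well). Luciferase activity was determined 44 h later, 15 min after substrate addition at RT.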
# HCMV inh: qHTS Assay for inhibitors of the human cytomegalovirus (HCMV) | HFF cells, HCMV-luciferase reporter, 72 h; hits give low values | activity change, negative = inhibition, % at 57.5 µM | hit rate 4.5% among 410,000; in the data active means activity change below about -60%; inconclusive means no clear call, values can overlap the other calls; inactive means above about -39%; further: on the % scale 0 is the no-effect control and ±100 the full control effect
#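 Cell-based, HFFs, 1000 cells/well, 16 h 37C; cpds in DMSO + HCMV-luc, MOI 1 PFU/cell; 72 h 37C; OneGlo luminescence after 5 min RT; norm. to buffer vs Salinomycin 10uM.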
# CHX counter: Cycloheximide Counterscreen for Small Molecule Inhibitors of Shiga Toxin. cell reporter, cycloheximide protein synthesis inhibition counterscreen. max response, %. hit rate 12% among 300,000. AID 2314, 2010; in the data active means max response mostly above about 13%, no sharp cut-off; inactive means mostly below about 14%; further: read at 38.3 µM for the half of the compounds with a filed dose; 0% is about no effect
# Shiga toxin inh: A qHTS for Small Molecule Inhibitors of Shiga Toxin; hit rate 9.2% among 290,000; Vero cells, Shiga toxin protein synthesis inhibition reporter; inhibition, % at 38.7 µM; in the data active means inhibition mostly above about 28%, no sharp cut-off; inactive means mostly below about 43%; further: 0% is about no effect
# Pf growth 96h: Primary qHTS for delayed death inhibitors of the malarial parasite plastid, 96 hour incubation; P. falciparum luciferase reporter growth, 96 h; Potency, µM (top dose mostly 28.7 µM), without a hit: top-dose activity change, negative = inhibition, most hits filed as inhibitors; hit rate 6.9% among 320,000; further: potency means the concentration at half of the fitted maximal effect; on the % scale 0 is the no-effect control and ±100 the full control effect
#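 Two-generation exposure (96 h) targets delayed-death phenotype. Reporter parasites carrying integrated firefly luciferase, in red cells at 2% hematocrit and 0.05% parasitemia final, kept at 37 C, 5% CO2; luminescence loss indicates inhibition.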
# Pf growth 48h: Primary qHTS for delayed death inhibitors of the malarial parasite plastid, 48 hour incubation; P. falciparum luciferase growth in erythrocytes, 48 h; Potency, µM (top dose mostly 28.7 µM), for inactives: at the highest dose activity change, negative = inhibition, hits mostly inhibitors; hit rate 5.9% among 310,000; AID 504832, 2011; further: potency means the concentration at half of the fitted maximal effect; on the % scale 0 is the no-effect control and ±100 the full control effect
#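 Luciferase-expressing parasites in RBCs, 2% Hct / 0.1% parasitemia final; RPMI 1640 + 0.5% Albumax; 37 C, 5% CO2, one generation; luminescence read-out, lower signal = inhibition.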
# * = called active by the depositor; i = inactive; ? = inconclusive; · = no result shown; ! = not confirmed by another sample. Hits are enriched below; roughly 21% of the tested compounds scored in any of these assays. Unless noted, the call rests on the fitted dose curve; in most records, active means well fitted inhibition curve with a large enough effect; inconclusive means small, poorly fitted or top-dose-only effect, or another doubt; inactive means no such curve, though single readings can be large or run the other way.
SMILES,HCV inh,HCMV inh,CHX counter,Shiga toxin inh,Pf growth 96h,Pf growth 48h
CCN(CC)C(=O)Oc1ccc2c(c1)O/C(=C\c1ccco1)C2=O,?,126,27*,49*,0%,0%
Cc1ccccc1-c1cc2nc(NCc3cccnc3)n(C)c(=O)c2s1,·,34,·,·,·,·
O=C(NNC(=O)c1cccs1)c1ccco1,3%,-8,6,20,?,8%
OCCCCCN=c1cc(-c2ccccc2)oc2ccc(Cl)cc12,?,-62*,45*,85*,13µM*,?
Cc1ccc(NC(=O)CN2C(=O)CSc3ccc(S(=O)(=O)N(C)C)cc32)c(C)c1,·,-9,·,·,·,·
CCOC(=O)c1ccccc1NC1c2ccccc2C(=O)N1c1ccc(C)cn1 (centres undefined),?,77,21*,39,-24%,120%
COc1ccc2c(c1)/C(=N/OC(=O)c1cccs1)CCC2,-13%,-13,42*,43,25%,2%
Cc1ccc(CNS(=O)(=O)c2ccccc2[N+](=O)[O-])cc1,-3%,-34,29*,55,224%,37%
O=C(COc1ccccc1)Nc1ccc2c(c1)Cc1cc(NC(=O)COc3ccccc3)ccc1-2,?,-80*,-4,20,?,-6%
CC(=O)c1sc2nc(C)c3c(c2c1N)CCCC3,-67%,-29,21*,55,2%,15%
Cc1c(C(=O)NCc2ccc(N(C)C)cc2)oc2c1-c1nn(Cc3cccc(Cl)c3)cc1CC2,·,15,·,·,·,·
Cc1ccc(S(=O)(=O)/N=C(\N)Nc2nc(C)c3ccccc3n2)cc1,4%,-9,21*,16,51%,1%
Cc1ccc(Cc2cnc(N3C(=N)SC(c4ccccc4)C3=O)s2)cc1 (centres undefined),-26%,7,1,22,9.3µM*,5%
CCCSc1nc2sc3c(c2c(=O)n1-c1ccccc1)CCC(C)C3 (centres undefined),·,-14,·,·,·,·
COCc1c(C(=O)N/N=C(/C)c2cccs2)nnn1-c1nonc1N,1%,-9,-1,4,?,29%
O=C(CN1CCC(NC(=O)c2ccccc2F)CC1)NCc1ccc(F)cc1,-5%,13,-3,18,·,13µM*
CCC(C(=O)Nc1ccccc1F)n1nc(C)c2c(C)n(-c3ccccc3)nc2c1=O (centres undefined),-15%,?,-1,-5,15µM*,?
CCOC(=O)c1c(C)n(C)c2ccc(OCC(O)CNC(CC)CO)cc12 (centres undefined),?,6,-2,6,2.1µM*,?
COc1ccc(C(=O)Nc2ccc3c(c2)OCCO3)cc1Br,?,129,19*,34*,?,183%
CCOc1ccccc1NC(=O)Nc1cc(C(=O)NCc2ccc(C)cc2)ccc1N1CCCC1,·,-85*,·,·,·,·
CC(=O)SC(C[N+](=O)[O-])c1cn(C(C)=O)c2ccccc12 (centres undefined),11µM*,-106*,18,26,?,?
Cc1nn(CC(=O)N2CCN(c3cccc(C(F)(F)F)c3)CC2)c(=O)c2cccn12,-28%,-67*!,6,1,0%,29%
Cc1ccc(Sc2c(C=O)c3ccccc3n2C)cc1,11µM*,-91*,8,-7,0%,-26%
Cc1ccc2c(c1)c1c(c(=O)n(-c3cccc(Cl)c3)c(=O)n1C)n2C,·,34,·,·,·,·
CCCc1cc(=O)[nH]c(NCCc2ccccc2)n1,-5%,5,-3,3,13µM*,?
SMILES,HCV inh,HCMV inh,CHX counter,Shiga toxin inh,Pf growth 96h,Pf growth 48h
COCCN1C(=O)COc2ccccc2C1C(=O)NC(C)(C)C (centres undefined),·,-12,·,·,·,·
N#C/C(=C\c1c[nH]c2ccccc12)C(N)=O,-31%,-33,9.0*,27,20%,28%
COc1ccc(S(=O)(=O)N2CCOCC2)cc1NC(=O)Cc1cccs1,2%,-3,·,·,?,?
C[C@H](CO)N1C[C@H](C)[C@@H](CN(C)Cc2ccccn2)Oc2ncc(Br)cc2C1=O,·,7,·,·,·,·
O=[N+]([O-])c1cc(S(=O)(=O)NCc2ccco2)ccc1NN=Cc1ccccn1,·,40,·,·,·,·
Cc1ccc(C)c(NC(=O)c2cc(-c3cccnc3)nc3ccccc23)c1,18%,-13,3,11,33%,150%
O=C(Nc1ccc(NC(=O)c2ccc([N+](=O)[O-])cc2[N+](=O)[O-])cc1)c1ccco1,?,-31,-4,-6,-17%,?
COc1ccc(N2CCN(CCCNC(=O)c3ccc4nc(CCc5ccccc5)oc4c3)CC2)cc1,·,-14,·,·,·,·
Cc1nc2sc(C(c3cccs3)N3CCN(C(=O)c4ccco4)CC3)c(O)n2n1 (centres undefined),17%,76,-3,-8,-29%,42%
CC(=O)c1cn(-c2ccc(Cl)cc2)c(=O)n(Cc2ccc(Br)cc2)c1=O,11%,-25,-5,16,2%,?
CCC(C)NC(=O)CSc1nc2ccccc2c(=O)n1CCCN1CCCCC1 (centres undefined),9%,2,-2,-5,12%,2%
Cc1cc2nccc(-c3ccccn3)n2n1,-1%,-25,-4,-5,31%,?
CC(=O)N1CCN(S(=O)(=O)c2cccc(C(=O)OCC(=O)N3CC(=O)Nc4ccccc43)c2)CC1,-2%,26,16*,25,7%,-7%
CN(C)CC[n+]1ccc(C(=O)c2ccccc2)cc1,-10%,30,-2,·,61%,?
Cc1ccc(N(Cc2cccs2)C(=O)c2ccccc2)cc1,·,10,·,·,·,·
CC(=O)Nc1cc2c(ccc3ccccc32)oc1=O,-14%,-7,6,16,0%,4%
CC(=O)c1cccc(Nc2c3c(nc4ccccc24)CCC3)c1,?,66,-2,13,0%,?
Cn1c(=O)c2c(ncn2CCC(=O)N/N=C/c2cccnc2)n(C)c1=O,8%,-32,-1,25,39%,37%
COc1ccc(OC)c(-c2cc(C(=O)Nc3ccccc3C(N)=O)c3ccccc3n2)c1,10µM*,10,·,·,·,·
CCOC(=O)c1c(C)oc2ncnc(Nc3cccc(C(F)(F)F)c3)c12,·,8,·,·,·,·
Cc1cc(NS(=O)(=O)c2ccc(NC(=O)/C=C/c3ccccc3)cc2)nc(C)n1,4%,-5,·,·,·,·
